Bioassay records (PubChem BioAssay)
Most compounds without a hit are left out; they make up all but 0.63% or so of the library.
gsp agonist = agonists of gsp mutant (McCune-Albright syndrome) | 340,000 tested, 0.13% active | gsp mutant cells, cAMP HTRF, 30 min | Potency, µM (highest dose often 76.9 µM), inactives show at the top dose activation (cAMP increase), usual class: activators; active = well fitted activation curve with a large enough effect; inconclusive = small, poorly fitted or top-dose-only effect, or another doubt; inactive = no such curve, though single readings can be large or run the other way; cell line not stated here;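 note: phosphodiesterase inhibitor Ro 20-1724 added with compounds to block cAMP breakdown; potency is the fitted concentration of half-maximal effect; nearly all actives have a fitted effect of over 60% in size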
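Cells in DMEM/10% FBS with G418 were pretreated with compounds in DMSO plus […] (300 uM stock) for 30 min at 37C. cAMP was measured by HTRF (cAMP-d2 plus anti-cAMP antibody-K) after 30 min at room temperature.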
gsp antag = antagonizes gsp, the McCune-Albright syndrome mutation | 340,000 tested, 0.4% active | Potency, µM (series often up to 76.9 µM), for inactives: at the highest dose activity change, negative = inhibition, usual class: inhibitors | gsp-mutant cells, cAMP HTRF, 30 min; calls by dose curve; cell line not stated here;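 note: intracellular cAMP measured with PDE inhibitor Ro 20-1724 present during compound exposure; potency is the fitted concentration of half-maximal effect; % is set by controls: 0 for no effect and ±100 for the full control effect; nearly all actives have a fitted effect of over 65% in size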
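G418-selected cells were plated in DMEM/10% FBS for 16-24 h at 37C, then treated with compounds plus the PDE inhibitor […] (300 uM solution added) for 30 min at 37C. Intracellular cAMP was measured by HTRF after 30 min lysis at room temperature.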
TSHR antagonist = antagonists of human thyroid stimulating hormone receptor; TSHR-expressing cells, TSH-stimulated cAMP HTRF, 2 h; hits give low values; AID 504810; 330,000 tested, 0.2% active; activity change, negative = inhibition, % at 11.5 µM;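 active = activity change below a set negative limit, meaning inhibition stronger than a set level, cut at about -70% in these data; inconclusive = activity change between two set negative limits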; note: % is set by controls: 0 for no effect and ±100 for the full control effect
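Inhibition of cAMP made by TSHR-expressing cells under TSH stimulation (4nM final, EC80; 2 h, 37 deg C) is quantified with a one-step lysis HTRF kit, anti-cAMP cryptate versus cAMP-d2.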
S-ASM inh = inhibitors of human secretory acid sphingomyelinase; P17405; placental ASM, HMU-PC fluorogenic substrate, 60 min; Potency, µM (series often up to 57.5 µM), for the others: top-dose activity change, negative = inhibition, hits mostly inhibitors; 340,000 tested, 0.006% active; AID 504937; active = well fitted inhibition curve with a large enough effect; inconclusive = small, poorly fitted or top-dose-only effect; inactive = no such curve, though single readings can be large or run the other way; note: potency is the fitted concentration of half-maximal effect
Target sequence (P17405 47-631 limits assumed): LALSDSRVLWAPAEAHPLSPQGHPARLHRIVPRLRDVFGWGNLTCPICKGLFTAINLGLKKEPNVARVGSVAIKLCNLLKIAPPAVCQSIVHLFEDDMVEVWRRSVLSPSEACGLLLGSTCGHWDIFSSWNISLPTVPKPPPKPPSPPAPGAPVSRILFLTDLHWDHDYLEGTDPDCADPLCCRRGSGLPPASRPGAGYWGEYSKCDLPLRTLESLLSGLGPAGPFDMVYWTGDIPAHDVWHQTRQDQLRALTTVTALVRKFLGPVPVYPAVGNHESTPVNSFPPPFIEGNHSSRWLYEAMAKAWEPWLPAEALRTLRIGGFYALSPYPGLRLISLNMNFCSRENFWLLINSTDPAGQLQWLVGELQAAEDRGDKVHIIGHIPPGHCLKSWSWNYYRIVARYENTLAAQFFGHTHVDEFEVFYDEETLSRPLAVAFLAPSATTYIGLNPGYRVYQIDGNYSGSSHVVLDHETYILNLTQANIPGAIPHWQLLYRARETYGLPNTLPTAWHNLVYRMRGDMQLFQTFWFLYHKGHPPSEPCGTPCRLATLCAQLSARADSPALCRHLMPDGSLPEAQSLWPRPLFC
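Steps: dispense placental human ASM, pin compound, wait 10 min at room temperature, add HMU-PC0 substrate at 9 uM final, incubate 60 min at 37 °C, add stop solution raising pH to 10, read fluorescence.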
* = called active by the depositor; ? = inconclusive; / = no result shown; [ ] = dose if it differs, or a comment.

SMILES	gsp agonist	gsp antag	TSHR antagonist	S-ASM inh
CN1C(=O)/C(=C/c2cccc(Cl)c2)Sc2ccc(C(=O)N3CCCC3)cc21	0%	8.9µM*	16	1%
CCOc1cc(C(=O)OC(C)C(=O)Nc2ncc(Cl)cc2Cl)ccc1OCC(=O)N1CCOCC1 (stereo unspecified)	-10%	50µM*	-2	7%
Nc1nc(SCC(=O)C23CC4CC(CC(C4)C2)C3)n[nH]1	-31%	-14%	-76*	0%
C[C@@H]1CCCCO[C@@H](CN(C)C(=O)Nc2ccccc2)[C@@H](C)CN([C@H](C)CO)C(=O)c2cc(N(C)C)ccc2O1	14µM*	/	/	/
CCOc1cc(CNc2ccc(N(C)C)cc2)cc(Br)c1OCC(=O)NC(C)(C)C	-41%	?	-76*	4%
CCOC(=O)c1ccc(Oc2nc(N(C)C)nc(N3CCOCC3)n2)cc1	27%	50µM*	-15	-3%
CCOC(=O)c1cnc(-n2nc(C)cc2C)nc1NCc1ccccc1	5%	35µM*	7	-3%
O=C(CCC(=O)Nc1ccccc1)N/N=C/c1ccc2c(c1)OCO2	4%	3%	9	-1%
Cc1cccc(CN2C(=O)c3ccccc3Sc3ccc(C(=O)NCCN4CCOCC4)cc32)c1	28%[15.4 µM]	-27%	-16	-3%
O=C(CSc1ncn[nH]1)N1N=C2/C(=C/c3ccccc3)CCCC2C1c1ccccc1 (stereo unspecified)	?	35µM*	19	-15%
O=C(CSC(=S)N1CCCC1)NCC(=O)Nc1ccccc1Br	4%	1%	-3	4%
Cc1sc2ncnc(N3CCC(C(=O)NCC(=O)Nc4ccc(F)c(F)c4)CC3)c2c1C	-8%	40µM*	-13	-10%
CC(C)(CNC(=O)C1c2ccccc2-c2ccccc21)N1CCOCC1	-10%	3%	-82*	-1%
COc1cccc(CN(C)C(=O)c2cc(COc3ccc4ncccc4c3)on2)c1	-6%[15.4 µM]	35µM*	-29	-10%
CCCCSc1nc2sc3c(c2c(=O)n1-c1ccc(C)cc1)CCN(C)C3	-3%[15.4 µM]	-24%	-74*	-5%
C(=N\N1CCN(Cc2cccc3ccccc23)CC1)/c1cccnc1	?	-1%	-82*	-3%
O=C(O)c1ccc(NC2=C/C(=N/S(=O)(=O)c3ccccc3)c3ccccc3C2=O)cc1	?	-21%	-74*	-1%
CCn1c(C)nc2cc(C(=O)NNC(=O)c3ccc(C)cc3)ccc21	7%	-8%	-12	7%
COc1ccccc1N1CCN(Cc2cc(=O)c(OCC(=O)NC(C)C)co2)CC1	20%	8%	-7	-1%
Cc1cc(C)c(NC(=O)/C(=C/c2ccco2)c2ccccc2)c(C)c1	-8%	40µM*	-6	8%
CN(C)S(=O)(=O)c1cccc(NC(=O)COC(=O)c2cccnc2Cl)c1	51%	-1%	-6	-1%
Cc1ccc(Cl)cc1NC(=O)C1CC1c1ccccc1 (stereo unspecified)	-48%	-12%	-3	0%
CCn1nc([N+](=O)[O-])c(C(C#N)c2nc3cc(C(F)(F)F)ccc3s2)c(Cl)c1=O (stereo unspecified)	-26%	28µM*	-88*	-11%
COc1cc(C)ccc1OCC(=O)OCC(=O)c1[nH]c(C)c(C(C)=O)c1C	9%[15.4 µM]	-18%	-5	-3%
CCn1ccc(C(=O)Nc2cccc(Cl)c2)n1	27%	-1%	-4	-2%
SMILES	gsp agonist	gsp antag	TSHR antagonist	S-ASM inh
CCOC(=O)c1ccc(N2C=C(C(=O)OC)C(c3cccc(O)c3)C(C(=O)OC)=C2)cc1	5%	-14%	-6	482%
C=CCN1CN(S(=O)(=O)c2cccc(Cl)c2)c2nc3ccccc3nc21	-10%	1%	25	0%
O=c1cc(-c2ccccc2)nc2nc(SCc3ccccc3)[nH]n12	-17%	25µM*	-9	5%
O=c1cc(-c2c(F)c(F)c(F)c(F)c2F)oc2c(F)c(F)c(F)c(F)c12	/	/	-76*	/
Cc1sc2ncn(CC(=O)NCc3ccccc3)c(=O)c2c1C	?	2%	3	0%
CC1CCCN(C(=O)COC(=O)CNC(=O)c2sc3ccccc3c2Cl)C1 (stereo unspecified)	32µM*	8%	-3	1%
CCNC(=O)NCc1c(C)c(C)n(Cc2ccccc2)c1-n1cccc1	14%	-1%	-8	-4%
CC(C)CNC(=O)C1CCN(c2ccc(S(=O)(=O)N3CCOCC3)cc2)CC1	2%	-2%	-77*	2%
CCC(=O)NC(Nc1sc2c(c1C(=O)OC)CCC2)C(Cl)(Cl)Cl (stereo unspecified)	1%	-36%	-72*	-14%
O=C(c1cccc(N2C(=O)C3C4C=CC(C4)C3C2=O)c1)N1CCN(c2ccc(F)cc2)CC1 (stereo unspecified)	-34%	0%	1	0%
NC(=O)c1ccc(OCC(=O)N2CCNC2=O)cc1	-19%	-3%	-7	2%
CCCN(CCC)CCNC(=O)C1(O)c2ccccc2NC(=O)N1c1cccc(OC)c1 (stereo unspecified)	?	-4%	-2	3%
Cc1ccc(CN2CCN(Cc3ccco3)CC2)cc1	-1%	4%	6	-2%
CC(C(=O)N1CCN(c2ccc(Cl)cc2)CC1)c1ncc(C(F)(F)F)cc1Cl (stereo unspecified)	-62%	35µM*	-25	-5%
O=C(Nc1cccc(Br)c1)c1ccc(Cl)c(S(=O)(=O)N2CCOCC2)c1	-12%	40µM*	-49	-11%
CCOc1cccc(C2/C(=C(/O)c3ccc4c(c3)CC(C)O4)C(=O)C(=O)N2Cc2ccncc2)c1 (stereo unspecified)	5µM*	-13%	3	1%
COc1ccccc1P(=O)(Cc1ccccc1[N+](=O)[O-])c1ccccc1 (stereo unspecified)	9%	6%	1	-1%
Cc1nn(Cc2nc(-c3cccs3)no2)c(C)c1Br	-62%	2%	-72*	-2%
Cc1cc(N2C(=O)C(O)=C(C(=O)c3ccco3)C2c2ccc(Cl)cc2)no1 (stereo unspecified)	11µM*	5%	-10	-1%
COc1ccc(CN2CCCN(C)CC2)c(OC)c1C	-48%	10%	-119*	3%
O=C(NNC(=O)C1CC(=O)N(Cc2ccccc2)C1)c1ccc(F)cc1 (stereo unspecified)	7%	5%	-1	1%
CCOC(=O)CNC(=O)CSc1nnc(-c2cccc(C)c2)n1-c1ccc(OC)cc1	-5%	6.3µM*	12	1%
CCOC(=O)N1CCN(c2ccc(C(=O)c3ccccc3)cc2F)CC1	-16%	32µM*	-34	8%
FC(F)(F)c1ccc(/C=N/N2CCN(Cc3cccc4ccccc34)CC2)cc1	4%	8%	2	-5%
O=C1OC2(c3ccccc31)c1cc(I)c(O)c(I)c1Oc1c2cc(I)c(O)c1I	/	/	-114*	/
COc1cc(C(=O)NC(=S)Nc2ccc(Cc3ccncc3)cc2)cc(OC)c1OC	-71%	32µM*	-1	-5%
O=C(CCc1ccc(S(=O)(=O)N2CCOCC2)cc1)Nc1nc(COc2ccccc2)cs1	0%	28µM*	-42	-10%
COc1ccc(NC(=O)Cc2nnc(SCC(=O)Nc3ccc(F)cc3)n2C)cc1	2%	-5%	-2	-1%
N#Cc1c(N2CCOCC2)nsc1-c1ccc(C(F)(F)F)cc1	102%	2%	-6	-3%
CC(C)(C)c1cc(NC(=O)COC(=O)c2ccc(O)cc2O)n(-c2ccccc2)n1	6%[15.4 µM]	-12%	-10	-6%
